# Where “and” joins values, the source holds several entries; their conditions need not be identical. Equal entries are not always repeated. Out of some 5,500 compounds screened, about 2,000 (36%) were called active. Roughly 18% stayed inconclusive and do not appear here. The list shows a part of the results. Unmarked numbers belong to inactive results. No stated cut-off is given here; in the data, active means normalized growth mostly below about 0.91 (no sharp cut-off); inconclusive means no clear call, values can overlap the other calls; inactive means mostly above about 0.92.
# Experiment: chemical genetic growth profiling, strain panel (AID 1159580);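 further: tested at 20 µM; growth read once vehicle control cultures reached saturation at 30 °C; 1 = growth at the plate median or of vehicle wells; lower values mean less growth of the strain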
# Details: S. cerevisiae deletion strains, growth OD
smiles,measurement,setting,value
COc1ccc2c(c1)OC[C@@H](Cc1ccc(OC)c(OC)c1)[C@H]2O,normalized growth,"locus YAL013W, strain DEP1, hits give low values",0.986
same,normalized growth,"locus YAL021C, strain ccr4, hits give low values",0.993
same,normalized growth,"locus YAL026C, strain drs2, hits give low values",1.02
same,normalized growth,"locus YAL030W, strain snc1, hits give low values",1.01
same,normalized growth,"locus YBL061C, strain skt5, hits give low values",1
same,normalized growth,"locus YBR009C, strain hhf1, hits give low values",0.993
same,normalized growth,"locus YBR021W, strain FUR4, hits give low values",1.06
same,normalized growth,"locus YBR023C, strain chs3, hits give low values",0.999
same,normalized growth,"locus YBR171W, strain sec66, hits give low values",1.01
same,normalized growth,"locus YBR229C, strain ROT2, hits give low values",1
same,normalized growth,"locus YBR231C, strain swc5, hits give low values",1.01
same,normalized growth,"locus YBR279W, strain paf1, hits give low values",1.02
same,normalized growth,"locus YCL011C, strain gbp2, hits give low values",1.01
same,normalized growth,"locus YCL016C, strain dcc1, hits give low values",1
same,normalized growth,"locus YCL029C, strain bik1, hits give low values",0.953
same,normalized growth,"locus YCL061C, strain MRC1, hits give low values",0.98
same,normalized growth,"locus YCL069W, strain vba3, hits give low values",1.01
same,normalized growth,"locus YCR088W, strain abp1, hits give low values",0.999
same,normalized growth,"locus YDL005C, strain med2, hits give low values",0.999
same,normalized growth,"locus YDL035C, strain GPR1, hits give low values",0.984
same,normalized growth,"locus YDL040C, strain nat1, hits give low values",0.991
same,normalized growth,"locus YDL074C, strain BRE1, hits give low values",0.995
same,normalized growth,"locus YDL101C, strain DUN1, hits give low values",1
same,normalized growth,"locus YDL134C, strain PPH21, hits give low values",1.06
same,normalized growth,"locus YDL185W, strain tfp1, hits give low values",0.943
same,normalized growth,"locus YDL192W, strain arf1, hits give low values",0.967
same,normalized growth,"locus YDR001C, strain nth1, hits give low values",1
same,normalized growth,"locus YDR069C, strain doa4, hits give low values",0.992
same,normalized growth,"locus YDR101C, strain arx1, hits give low values",0.981
same,normalized growth,"locus YDR137W, strain rgp1, hits give low values",0.806 (active)
same,normalized growth,"locus YDR159W, strain sac3, hits give low values",0.939
same,normalized growth,"locus YDR162C, strain NBP2, hits give low values",1.01
same,normalized growth,"locus YDR195W, strain ref2",1
same,normalized growth,"locus YDR297W, strain sur2, hits give low values",1
same,normalized growth,"locus YDR318W, strain mcm21, hits give low values",0.981
same,normalized growth,"locus YDR334W, strain swr1, hits give low values",1.02
same,normalized growth,"locus YDR335W, strain msn5, hits give low values",1.01
same,normalized growth,"locus YDR388W, hits give low values",0.969
same,normalized growth,"locus YDR392W, strain spt3, hits give low values",0.929
same,normalized growth,"locus YDR502C, strain sam2, hits give low values",0.983
same,normalized growth,"locus YEL003W, strain gim4, hits give low values",1.01
same,normalized growth,"locus YEL037C, strain rad23, hits give low values",1.01
same,normalized growth,"locus YEL061C, strain CIN8 (second series), hits give low values",1.01
same,normalized growth,"locus YEL061C, strain CIN8, hits give low values",0.99
same,normalized growth,"locus YER015W, strain faa2, hits give low values",1.01
same,normalized growth,"locus YER016W, strain bim1, hits give low values",1.01
same,normalized growth,"locus YER110C, hits give low values",0.978
same,normalized growth,"locus YER111C, strain swi4, hits give low values",1
same,normalized growth,"locus YER155C, strain BEM2 (second series), hits give low values",1.01
same,normalized growth,"locus YER155C, strain BEM2, hits give low values",0.984
same,normalized growth,"locus YER167W, strain BCK2, hits give low values",0.957
same,normalized growth,"locus YFR010W, strain ubp6, hits give low values",1.01
same,normalized growth,"locus YGL078C, strain dbp3, hits give low values",0.977
same,normalized growth,"locus YGL086W, strain mad1, hits give low values",0.989
same,normalized growth,"locus YGL167C, strain pmr1, hits give low values",1.01
same,normalized growth,"locus YGL173C, strain kem1, hits give low values",1.02
same,normalized growth,"locus YGL227W, strain vid30, hits give low values",0.999
same,normalized growth,"locus YGL240W, strain doc1, hits give low values",1.01
same,normalized growth,"locus YGL248W, strain PDE1, hits give low values",1.03
same,normalized growth,"locus YGL253W, strain hxk2, hits give low values",1
same,normalized growth,"locus YGR135W, strain pre9, hits give low values",0.99
same,normalized growth,"locus YGR252W, strain gcn5, hits give low values",1.01
same,normalized growth,"locus YHR013C, strain ard1, hits give low values",1.01
same,normalized growth,"locus YHR027C, strain rpn1, hits give low values",0.999
same,normalized growth,"locus YHR030C, strain SLT2, hits give low values",0.987 and 0.938
same,normalized growth,"locus YHR079C, strain IRE1 (second series), hits give low values",0.979
same,normalized growth,"locus YHR079C, strain IRE1, hits give low values",0.956
same,normalized growth,"locus YHR094C, strain hxt1, hits give low values",0.978
same,normalized growth,"locus YHR129C, strain ARP1, hits give low values",0.994
same,normalized growth,"locus YHR142W, strain chs7, hits give low values",0.975
same,normalized growth,"locus YHR200W, strain rpn10, hits give low values",0.966
same,normalized growth,"locus YIL066C, strain RNR3, hits give low values",1.01
same,normalized growth,"locus YIL073C, strain SPO22, hits give low values",0.919
same,normalized growth,"locus YIR030C, strain dcg1, hits give low values",0.955
same,normalized growth,"locus YJL092W, strain hpr5, hits give low values",1.01
same,normalized growth,"locus YJL095W, strain BCK1 (second series), hits give low values",1.01
same,normalized growth,"locus YJL095W, strain BCK1, hits give low values",1.04 and 0.939
same,normalized growth,"locus YJL115W, strain asf1, hits give low values",1.01
same,normalized growth,"locus YJL129C, strain trk1, hits give low values",0.956
same,normalized growth,"locus YJL134W, strain LCB3, hits give low values",0.991
same,normalized growth,"locus YJL154C, strain vps35, hits give low values",1.01
same,normalized growth,"locus YJL164C, strain tpk1, hits give low values",0.993
same,normalized growth,"locus YJL166W, strain qcr8, hits give low values",1.01
same,normalized growth,"locus YJL168C, strain set2, hits give low values",0.997
same,normalized growth,"locus YJL187C, strain SWE1 (second series), hits give low values",1.01
same,normalized growth,"locus YJL187C, strain SWE1, hits give low values",1
same,normalized growth,"locus YJR043C, strain POL32, hits give low values",1.01

# — PubChem BioAssay AID1159580 (chemical genetic matrix, 2015)
